Reference: the supplement of paper PMC3724861
The sample as a whole holds a higher share of hits than the screen did. The hit rate among all sequences tested is not known here. A number with no mark means an inactive call.

The sequences below were run on T1, Caupolican (Caup) homeodomain DNA-binding domain (assay: PBM E-score (8-mer, recovered from the published 9-mer minima) (E-score (dimensionless, -0.5 to 0.5)); Drosophila protein; higher = stronger relative binding preference, active = 0.31 or more).
T1 sequence: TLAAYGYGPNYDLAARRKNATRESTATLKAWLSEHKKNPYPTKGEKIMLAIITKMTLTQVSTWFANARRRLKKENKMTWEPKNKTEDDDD
Method in brief: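 Caup's homeodomain DNA-binding domain (residues 214-303) was produced by in vitro transcription and translation and applied at 100 nM to custom-designed protein binding microarrays. Each value is an enrichment score giving relative binding preference for a short DNA word; higher means stronger. Published 9-mer scores were the minimum of their two constituent 8-mer scores, and the 8-mer values were recovered from those minima. A cutoff of 0.31 marks candidate binding sequences.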

| Sequence | PBM E-score |
| --- | --- |
| CATATGTA | 0.334 (active) |
| CTAGAGCA | -0.132 |
| AATGACAC | 0.277 |
| CTGTATAA | 0.186 |
| ATAACAGA | 0.171 |
| CCCACAGG | -0.142 |
| GGCTTGAA | -0.103 |
| GTTGTAAA | 0.279 |
| AAGCCTGC | -0.156 |
| ATGACATG | 0.422 (active) |
| GAACAATA | 0.166 |
| AGTGCGGA | -0.0562 |
| ACACGACA | ≥ 0.386 (active) |
| CTCTGTAA | 0.12 |
| CTATACAA | 0.249 |
| GTCAACAC | 0.175 |
| CACTCTAC | 0.101 |
| TCTAACAA | 0.177 |
| TAATGTGA | 0.141 |
| GGACATCA | 0.234 |
| CGACAACA | 0.342 (active) |
| GAATGTAA | 0.223 |
| ATACATCA | 0.334 (active) |
| AGAGGATA | 0.0175 |
| ATGTTTGA | 0.327 (active) |
| CGACATGA | 0.395 (active) |

| Sequence | PBM E-score |
| --- | --- |
| GCATGTCC | 0.31 (active) |
| AAGTGTAT | 0.144 |
| ATGTAAGA | 0.332 (active) |
| ACTTTTCG | 0.0288 |
| AATGTACA | 0.407 (active) |
| CCTCCGCA | -0.12 |
| AAATATGA | 0.164 |
| ATCCCGAC | -0.0204 |
| GCGTGTCC | 0.223 |
| ATAGCTCA | -0.0365 |
| AGCATGAA | 0.102 |
| CAATGACA | 0.293 |
| TAAACATA | ≥ 0.367 (active) |
| AACATGAG | 0.351 (active) |
| AGGTACAA | 0.345 (active) |
| CATTACAA | 0.288 |
| ATGTAGAA | 0.281 |
| AACATCAC | 0.267 |
| GCGTAACA | 0.221 |
| ACATGTAG | 0.476 (active) |
| ACACGAGG | 0.111 |
| CCTGTACG | 0.0896 |
| AACACATC | 0.202 |
| AGACTGTG | 0.0481 |
| AGAGTCAC | -0.0337 |
| GAGACACC | -0.0907 |

| Sequence | PBM E-score |
| --- | --- |
| ACCTGTAT | 0.222 |
| ATGTATCC | 0.332 (active) |
| AATGGCTC | -0.0437 |
| AGTGACAC | 0.198 |
| GCTTGTAC | 0.38 (active) |
| CGCGGAGA | -0.112 |
| ACTTACAG | 0.187 |
| ATCACAAC | 0.212 |
| ACGATTTG | 0.11 |
| ATCTTCTG | -0.0212 |
| GATGGCGA | -0.0291 |
| ACACATAG | 0.174 |
| GGCAAGTA | 0.101 |
| ACAAATGA | 0.154 |
| ATAGCCAT | 0.0738 |
| AGTGGACC | -0.151 |
| CATACACA | 0.309 |
| AATGTCAG | 0.197 |
| CACATAAC | 0.223 |
| ACCACATG | 0.212 |
| GTAGAGGA | 0.00507 |
| CACTACAC | 0.206 |
| CAATGCTG | -0.0134 |
| ATTGTTAA | 0.21 |
| GTGTAATA | 0.315 (active) |
| AAGATTGC | -0.00712 |

| Sequence | PBM E-score |
| --- | --- |
| GCCGCCCA | -0.275 |
| GAGTACAA | 0.262 |
| ATAGCTTC | -0.0833 |
| TATTACGA | 0.162 |
| CGGAGTGC | -0.159 |
| CCGCTACC | -0.0854 |
| CAATTACC | -0.00996 |
| CTACACGA | 0.295 |
| AATGTCAA | 0.235 |
| GGGATTAC | 0.0873 |
| ACCCGTAT | 0.0244 |
| AACAACTC | 0.167 |
| ATGGTACC | 0.0486 |
| CTTACATC | 0.296 |
| ATTGTCAA | 0.183 |
| GACTCGCA | -0.115 |
| CGGCTATC | -0.134 |
| GATATTGA | 0.0675 |
| CCATGCAC | -0.0759 |
| ACACGGAG | 0.131 |
| ATTAACAC | 0.326 (active) |
| ATGAACAG | 0.22 |
| AACAAGTG | 0.334 (active) |
| GTAACGTA | 0.198 |
| ACTGAGTC | -0.0541 |
| CGTACAGA | 0.142 |

| Sequence | PBM E-score |
| --- | --- |
| GGCTATAC | -0.0714 |
| TTACTCAA | 0.0597 |
| TTCAACAA | 0.299 |
| GGGCGCAA | -0.179 |
| ACACCACA | 0.262 |
| AGCGAGAC | -0.0966 |
| ATCATGTA | ≥ 0.435 (active) |
| AAGGACTA | 0.0433 |
| GGAGGGAA | -0.186 |
| ACATGGAG | 0.257 |
| AGACGCGC | -0.0474 |
| ATAGTACC | 0.134 |
| CGTAGTAA | 0.145 |
| ACGTGTGC | 0.0653 |
| ATGTTATC | 0.351 (active) |
| GCTTAAAA | -0.0795 |
| TGAGGGCA | -0.108 |
| TGTAGACA | ≥ 0.313 (active) |
| TTATCAAA | 0.109 |
| GAACATCA | 0.259 |
| CCCATAGG | -0.163 |
| TACAATGA | 0.266 |
| ATAATCAG | 0.101 |
| ACCGGCGA | -0.156 |
| TGTGTAAA | 0.318 (active) |
| CAGTAGTA | 0.175 |

| Sequence | PBM E-score |
| --- | --- |
| CCGTGTAA | 0.35 (active) |
| AACTACAC | 0.355 (active) |
| GTTGTACA | 0.388 (active) |
| CTTCAGTC | -0.0898 |
| GCACTACA | 0.176 |
| GCCATGGA | -0.137 |
| GACAGCAC | 0.0877 |
| AGCGTCCA | -0.0936 |
| CAACAATC | 0.258 |
| CATGTACG | 0.409 (active) |
| AGGTTACC | -0.0352 |
| GTACAAGA | 0.418 (active) |
| CCCTCTAG | -0.126 |
| CCTGAGCG | -0.215 |
| CGCGGGTC | -0.163 |
| CATGTTCA | 0.396 (active) |
| ATGACATA | 0.379 (active) |
| TCTTACAA | 0.246 |
| AATACATC | 0.294 |
| GCATGAAA | 0.111 |
| CACATGGA | 0.156 |
| ATCCTCCG | -0.0647 |
| GTGTGTTA | 0.275 |
| ATCCCCAC | -0.0707 |
| CACATGCG | 0.023 |
| ATACAGGA | 0.13 |

| Sequence | PBM E-score |
| --- | --- |
| ATGTCAAA | 0.359 (active) |
| AGTTACAT | 0.319 (active) |
| CATGTTGG | 0.285 |
| CTAGCGTA | -0.0972 |
| CTCACCCC | -0.125 |
| AACTACAA | 0.342 (active) |
| ACAAGAAG | 0.183 |
| AATACATT | 0.225 |
| CTTGTAGC | 0.271 |
| ACACATGT | 0.372 (active) |
| ACAATGTA | 0.285 |
| ACAACAGC | 0.214 |
| AACATGGG | 0.351 (active) |
| AGCCATAA | 0.0213 |
| ACGCATCC | -0.0982 |
| GTTAAACA | 0.339 (active) |
| CTCTGGAA | -0.12 |
| CGATAACA | 0.244 |
| GGTTGTAA | 0.333 (active) |
| CAGACGCC | -0.147 |
| GTGTTAGA | 0.224 |
| GGGATTCA | -0.0518 |
| ACCTACAA | 0.171 |
| ACACATAT | 0.323 (active) |
| CTGTTGTA | 0.273 |
| CAACTCTA | -0.0633 |

| Sequence | PBM E-score |
| --- | --- |
| CTATTAAC | 0.178 |
| CGTACATA | 0.336 (active) |
| ACGCGACT | 0.0019 |
| ATGTCACG | 0.367 (active) |
| AAGATGTA | 0.298 |
| CGAGAAGC | -0.0725 |
| AGAAGAGG | -0.176 |
| GATTACAA | 0.314 (active) |
| CTTACAAG | 0.343 (active) |
| ACGTACCT | 0.0612 |
| ATTACACC | 0.259 |
| CTCATAAG | 0.0492 |
| GGATGTAA | 0.299 |
| ACTGAGCA | 0.0738 |
| CCCCAGCG | -0.312 |
| AATATGTC | 0.297 |
| AACGACAA | 0.241 |
| GATGAACA | 0.196 |
| AAGTTACC | 0.148 |
| AACAAGCC | 0.176 |
| ATCAACAA | 0.289 |
| GGTGATAA | 0.0536 |
| CACACGTA | 0.142 |
| ATATAACC | 0.0533 |
| AACGGGTA | 0.0722 |
| TATGAACA | 0.286 |

| Sequence | PBM E-score |
| --- | --- |
| ACCATGTG | 0.145 |
| ACGACTGC | -0.0879 |
| ATCGTGTA | 0.407 (active) |
| CCATGGAC | -0.0492 |
| CTCCCGAA | -0.138 |
| CAGCCTGG | -0.164 |
| ATACTACA | 0.364 (active) |
| AGTTAAGC | 0.0239 |
| CGTACATC | 0.263 |
| AGGTGTTA | 0.207 |
| TCTTGCAA | 0.0461 |
| GATGTGCC | -0.0456 |
| AGTGATAA | 0.126 |
| CGTACACA | 0.255 |
| AGTTAACA | 0.265 |
| GAACACCA | 0.195 |
| ACTTGTAT | 0.391 (active) |
| ATAGCTTG | 0.0692 |
| AACAAGAA | 0.321 (active) |
| GTGATGAA | 0.0845 |
| CTATACAC | 0.0914 |
